Measurements published in PubChem BioAssay (NCATS).
Records with an inconclusive call do not appear. Where a call stands in place of a potency, no number is given. Values without a mark were called inactive. Active and inactive are the calls of the source. Calls come from the whole dose curve; as a rule, active = well fitted curve in the direction sought with a large enough effect; inconclusive = small, poorly fitted or top-dose-only effect, or another doubt; inactive = no such curve, though single readings can be large; an effect the other way counts as inactive or inconclusive.

Tests used:
[1] = test system: Zika virus NS2B-NS3 protease; assay: Primary screen GU AMC qHTS for Zika virus inhibitors (AID 1347154); note: nearly all actives have a fitted effect of over 70% in size
In short: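 Fluorogenic AMC-substrate cleavage by noncovalent NS2B-NS3 protease complex (25 nM, pH 8.0 Tris buffer with Tween 20) followed for 15 minutes at room temperature (~20% conversion). Percent inhibition from ex340/em450 signal change, fitted by 4-parameter Hill equation.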

[2] = Primary qHTS for small molecule stabilizers of the endoplasmic reticulum resident proteome: Secreted ER Calcium Modulated Protein (SERCaMP) assay (AID 1508630)
In short: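 The SH-SY5Y reporter protocol was run at 3 concentrations up to 38.3 uM (primary) or 11 concentrations (follow-up): 16 h compound, 100 nM thapsigargin for 4 h, then extracellular luciferase luminescence.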

Compound	Potency [1]	Potency [2]	activity change, negative = inhibition [1]	activity change, negative = inhibition [2]
C=CCN1CCC23c4c5ccc(O)c4OC2/C(=N/N=C2\CCC4(O)C6Cc7ccc(O)c8c7C4(CCN6CC=C)C2O8)CCC3(O)C1C5 (stereo not drawn)	inactive	inactive		
CC(CN)CC(=O)O (stereo not drawn)	inactive	inactive		
CCCCCCCCCCCCCCCCOC[C@@H](O)COP(=O)([O-])OCC[N+](C)(C)C			3.47% [at 6.83 µM]	13.1% [at 3.88 µM]
H-YGGFLRKYPK-OH			17.1% [at 6.83 µM]	-17% [at 3.88 µM]
